{"source": "the supplement of paper PMC9694430", "note": "“And” between values parts separate entries of the source, which are not always exact repeats. Equal entries are not always repeated. Structures can show the parent of a compound that is named as a salt."}
{"tested_on": "LOC_OS02G08530-cb003", "assay": "thermal shift delta Tm vs DMSO control; higher = stronger stabilization (binding)", "details": "12.5 µM; protein concentration 2 µM", "outline": "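Rice kinase domain constructs were expressed in E. coli, purified, and tested by differential scanning fluorimetry with compound added in DMSO. Each well of a 96-well plate held 19.5 μl of 2 μM kinase in 100 mM potassium phosphate pH 7.5, 150 mM NaCl, 10% glycerol and 5 × SYPRO Orange, and fluorescence was read from 25°C to 95°C at 0.05°C/s. The melting temperature shift is the mean of triplicates, taken against protein with DMSO alone after Boltzmann fitting.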"}
{"smiles": "COc1cc(Nc2ncc(F)c(Nc3ccc4c(n3)NC(=O)C(C)(C)O4)n2)cc(OC)c1OC", "thermal shift delta Tm": "4 °C"}
{"smiles": "Cc1ccc(-n2nc(C(C)(C)C)cc2NC(=O)Nc2ccc(OCCN3CCOCC3)c3ccccc23)cc1", "note": "[Doramapimod (BIRB 796)]", "thermal shift delta Tm": "0.89 °C"}
{"smiles": "CC#CC(=O)N1CC[C@@H](n2c(=O)n(-c3ccc(Oc4ccccc4)cc3)c3c(N)ncnc32)C1", "note": "[ONO-4059 (GS-4059) hydrochloride]", "thermal shift delta Tm": "0.27 °C"}
{"smiles": "O=C(NC[C@H](O)CO)c1ccncc1Nc1ccc(I)cc1F", "thermal shift delta Tm": "0.65 °C"}
{"smiles": "CO[C@H]1C[C@@H]2CC[C@@H](C)[C@@](O)(O2)C(=O)C(=O)N2CCCC[C@H]2C(=O)O[C@H]([C@H](C)C[C@@H]2CC[C@@H](O)[C@H](OC)C2)CC(=O)[C@H](C)/C=C(\\C)[C@@H](O)[C@@H](OC)C(=O)[C@H](C)C[C@H](C)/C=C/C=C/C=C/1C", "note": "[Rapamycin (Sirolimus)]", "thermal shift delta Tm": "0.43 °C"}
{"smiles": "COc1c(C)c(C(=O)c2ccc(N)c(C(=O)O)c2)n2ccccc12", "thermal shift delta Tm": "0.95 °C"}
{"smiles": "CC(C)CC(=O)Nc1n[nH]c2c1CN(C(=O)C1CCN(C)CC1)C2(C)C", "thermal shift delta Tm": "0.95 °C"}
{"smiles": "COc1cc2ncnc(Nc3ccc(O)c(Br)c3)c2cc1OC", "thermal shift delta Tm": "1.8 °C"}
{"smiles": "CCN(CC)CCCC(C)Nc1nc(C)cc(Nc2ccc3nc(C)cc(N)c3c2)n1", "note": "(configuration not stated)", "thermal shift delta Tm": "0.57 °C"}
{"smiles": "Cc1cc(NC(=O)c2cccc(NC(=O)/C=C/CN(C)C)c2)ccc1Nc1nccc(-c2cccnc2)n1", "thermal shift delta Tm": "1.8 °C"}
{"smiles": "COc1cc2ncnc(Nc3cccc(Cl)c3F)c2cc1OC(=O)N1CCN(C)C[C@H]1C", "thermal shift delta Tm": "0.94 °C"}
{"smiles": "Cc1ccc(C(=O)Nc2ccc(Oc3cc4cnn(C)c4cc3-c3cn[nH]c3)c(F)c2)c(=O)n1-c1ccc(F)cc1", "thermal shift delta Tm": "1.25 °C"}
{"smiles": "CC#CC(=O)N1CCC[C@H]1c1nc(-c2ccc(C(=O)Nc3ccccn3)cc2)c2c(N)nccn12", "note": "[Acalabrutinib (ACP-196)]", "thermal shift delta Tm": "0.89 °C"}
{"smiles": "Nc1ncccc1-c1nc2ccc(-c3ccccc3)nc2n1-c1ccc(C2(N)CCC2)cc1", "note": "[Miransertib (ARQ 092) HCl]", "thermal shift delta Tm": "0.49 °C"}
{"smiles": "Cc1cc(C(C)Nc2ccccc2)c2nc(N3CCOCC3)cc(=O)n2c1", "note": "(configuration not stated)", "thermal shift delta Tm": "0.37 °C"}
{"smiles": "COc1cc2nccc(Oc3ccc(NC(=O)C4(C(=O)Nc5ccc(F)cc5)CC4)cc3)c2cc1OC", "note": "[Cabozantinib malate (XL184)]", "thermal shift delta Tm": "1.12 °C"}
{"smiles": "COC(=O)N[C@@H](C)CNc1nccc(-c2cn(C(C)C)nc2-c2cc(Cl)cc(NS(C)(=O)=O)c2F)n1", "note": "[Encorafenib (LGX818)]", "thermal shift delta Tm": "0.83 °C"}
{"smiles": "COc1ccc(C(=O)Nc2sc3c(c2C(N)=O)CCCC3)cc1OC", "thermal shift delta Tm": "2.12 °C"}
{"smiles": "CN1C(=O)[C@@H](NC(=O)c2n[nH]c(Cc3ccccc3)n2)COc2ccccc21", "thermal shift delta Tm": "0.55 °C"}
{"smiles": "Nc1nccc(Oc2ccc(NC(=O)c3c[nH]cc(-c4ccc(F)cc4)c3=O)cc2F)c1Cl", "thermal shift delta Tm": "2.08 °C"}
{"smiles": "COc1cc2c(c(OC)c1OC)-c1c(cc3c(c1OC)OCO3)CC(C)C(C)C2", "note": "(configuration not stated) [Schisandrin B (Sch B)]", "thermal shift delta Tm": "0.6 °C"}
{"smiles": "COC(=O)c1ccc2c(c1)NC(=O)/C2=C(\\Nc1ccc(N(C)C(=O)CN2CCN(C)CC2)cc1)c1ccccc1", "note": "[Nintedanib (BIBF 1120)]", "thermal shift delta Tm": "3.05 °C"}
{"smiles": "O=C(Nc1ccccc1C(=O)NC1CCCCNC1=O)c1cc2ccccc2s1", "note": "(configuration not stated)", "thermal shift delta Tm": "0.19 °C"}
{"smiles": "Cc1cc(C)c(/C=C2\\C(=O)Nc3ccccc32)[nH]1", "note": "[Semaxanib (SU5416)]", "thermal shift delta Tm": "3.63 °C"}
{"smiles": "N#Cc1cccc(-c2c[nH]c3ncnc(N4CCOCC4)c23)c1", "thermal shift delta Tm": "2.7 °C"}
{"smiles": "Cc1ccc2nc(NCCN)c3ncc(C)n3c2c1", "thermal shift delta Tm": "0.92 °C"}
{"smiles": "C[C@@H]1CCN(C(=O)CC#N)C[C@@H]1N(C)c1ncnc2[nH]ccc12", "thermal shift delta Tm": "0.94 °C and 0.96 °C"}
{"smiles": "Cc1nc(NC(=O)N2CCC[C@H]2C(N)=O)sc1-c1ccnc(C(C)(C)C(F)(F)F)c1", "note": "[Alpelisib (BYL719)]", "thermal shift delta Tm": "-0.09 °C"}
{"smiles": "CNc1nc(Nc2cn(C(C)(C)C#N)nc2C)ncc1C(F)(F)F", "thermal shift delta Tm": "0.86 °C"}
{"smiles": "O=C(Nc1c[nH]nc1-c1nc2ccc(CN3CCOCC3)cc2[nH]1)NC1CC1", "thermal shift delta Tm": "3.3 °C"}
{"smiles": "N#Cc1ccc(-c2c(-c3ncn[nH]3)sc(N3CCOCC3)c2C#N)c(F)c1", "thermal shift delta Tm": "0.69 °C"}
{"smiles": "Oc1cccc(-c2nc(N3CCOCC3)c3oc4ncccc4c3n2)c1", "thermal shift delta Tm": "0.91 °C"}
{"smiles": "CN(C)C/C=C/C(=O)Nc1ccc(C(=O)Nc2cccc(Nc3ncc(Cl)c(-c4c[nH]c5ccccc45)n3)c2)cc1", "thermal shift delta Tm": "5.36 °C"}
{"smiles": "CCNC(=O)Nc1ccc(-c2nc(N3CCOC[C@@H]3C)c3c(n2)C(C)(C)S(=O)(=O)C3)cc1", "thermal shift delta Tm": "0.6 °C"}
{"smiles": "CNC(=O)c1cc(Oc2ccc3nc(N[C@@H]4CCCC[C@H]4O)sc3c2)ccn1", "thermal shift delta Tm": "0.76 °C"}
{"smiles": "CN(C)CCOc1ccc(-c2nc(-c3ccncc3)c(-c3ccc4c(c3)CC/C4=N\\O)[nH]2)cc1", "thermal shift delta Tm": "0.96 °C"}
{"smiles": "Cc1ccc(NC(=O)c2cccc(N(C)C)c2)cc1NC(=O)c1ccc(O)cc1", "thermal shift delta Tm": "1.03 °C"}
